# Screens as filed in PubChem.
# Shown are actives, neighbours in structure and some others; about 27% of the full set was active somewhere.
# Cav32 inh: human Cav3.2 channel inhibition, primary screen. B-score at 10 µM. AID 449739. Cav3.2-expressing cells, Fluo-4 calcium fluorescence FDSS; stronger effect = lower value. O95180. hit rate 4% among 100,000;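 active means single-dose well whose peak fluorescence ratio is a statistical outlier from its plate by either plate-standardised score or position-corrected B-score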
# CYP2C19 act: increases human CYP2C19 enzyme activity; P33261; recombinant CYP2C19, luciferin-H EGE luminescence; stronger effect = higher value; 0 = fully inhibited enzyme, 1 = untreated enzyme; activation factor at 5 µM; 96,000 tested, under 10 active; AID 1025;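 active means activation factor of at least 2 at 5 µM in the primary screen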;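 further: 0 = wells with 2.5 mM tranylcypromine and 1 = vehicle-only wells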
# CYP2C9 inh: inhibitors of human CYP2C9; hit rate 20% among 96,000; P11712; inhibition, % at 5 µM; CYP2C9 Supersomes, luciferin-H conversion, luminescence;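 active means blocking of liver enzyme CYP2C9 beyond about 50% at 5 µM, limit read from the data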
# CYP2C9 act: increases human cytochrome P450 2C9 activity. P11712. recombinant CYP2C9, luciferin-H conversion, luminescence; stronger effect = higher value; factor 1 = untreated enzyme, 0 = blocked. activation factor at 5 µM. hit rate 1.4% among 96,000. AID 1024;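 active means activation factor of 2 or more for CYP2C9 at a 5 µM dose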;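 further: 0 = sulfaphenazole-blocked wells and 1 = vehicle-only wells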
# CYP2C19 inh: blocks human cytochrome P450 2C19 | P33261 | CYP2C19 Supersomes, luciferin-H EGE luminescence, 30 min | inhibition, % at 5 µM | hit rate 21% among 96,000;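 active means CYP2C19 inhibition above a set limit at 5 µM in the primary screen, cut at about 50% in these data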;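 further: plate controls were negative control wells for no effect and 2.5 mM tranylcypromine positive control for full effect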
# * = called active by the depositor; nt = not tested or not shown.
SMILES,Cav32 inh,CYP2C19 act,CYP2C9 inh,CYP2C9 act,CYP2C19 inh
CNC(=S)N1N=C(c2ccc(C)cc2)CC1c1ccc(Cl)cc1 (centres undefined),-6.2*,0.7,90*,0.1,29
c1ccc(CSc2ncnc3c2cnn3Cc2ccccc2)cc1,-0.4,0.9,19,0.8,12
COCCN(Cc1cc2ccccc2[nH]c1=O)C(=O)c1ccccc1OC,-0.29,0.9,-18,1.2,7
CN(C(=O)c1ccccc1Cl)C1CCCCC1,-1,0.2,37,0.6,75*
Clc1ccc(C(c2nnnn2C2CCCC2)N2CCSCC2)cc1 (centres undefined),-2.5,0.4,79*,0.2,63*
COc1ccc(C(=O)Nc2ccccc2C(=O)NCc2ccco2)cc1OC,-0.098,0.8,36,0.6,20
Cc1ccc(S(=O)(=O)NCc2nnc(SCC(=O)Nc3cccc(C)c3C)n2C)cc1,-3.8,1.2,25,0.8,-16
O=C(Oc1ccc2ccccc2c1Cl)N1CCCC1,-0.53,0.2,31,0.7,75*
Cc1cc(N2CCN(S(=O)(=O)c3ccc(Cl)cc3)CC2)c2ccccc2n1,-1.9,0.2,40,0.6,82*
CC(=O)NCCn1c(SCC(=O)c2ccccc2)nc2ccccc2c1=O,0.15,0.3,55*,0.4,71*
COc1ccccc1CNC(=O)c1cnn2c(C(F)F)cc(C)nc12,1.2,0.4,-120,2.2*,61*
Cc1cc(Cl)c(S(=O)(=O)Nc2ccc(Cl)cn2)cc1OCC(N)=O,0.66,nt,nt,nt,nt
CC1=NC(C)Cc2ccccc21 (centres undefined),nt,1.1,-2,1,-10
CCC1(N(C(C)=O)c2ccc(OC)cc2)C(=O)c2ccccc2C1=O,2.4,0.9,-18,1.2,6
CCn1ccnc1C(O)c1cccc(OC)c1OC (centres undefined),1.1,1,-15,1.2,1
O=C(NCc1ccccc1Cl)c1ccc(Cn2cc(C(F)(F)F)ccc2=O)cc1,-0.93,0.9,14,0.9,13
c1ccc(OCCSc2nnc3sc4ccccc4n23)cc1,-0.43,0.7,-9,1.1,30
Cn1c(SCC(=O)N2CCc3ccccc32)nc2cccnc21,-0.9,0.2,37,0.6,82*
CC(C)(C)OC(=O)N1CCN(c2ccc(CNC(=O)c3ccc(Cl)cc3)cc2)CC1,-1.8,0.6,48,0.5,38
CCC(=O)N1CCc2cc(S(=O)(=O)CCC(=O)NCc3cccs3)ccc21,0.87,1,4,1,2
Cc1cc2c(c(=O)o1)C(Cc1ccccc1)C(C#N)=C(N)O2 (centres undefined),0.43,0.1,63*,0.4,86*
COc1ccc(CC(=O)NNC(=S)Nc2ccc(Br)cc2)cc1,-2.1,0.6,52*,0.5,42
COc1ccc(N2CC(C(=O)NCCCN3CCOCC3)CC2=O)cc1 (centres undefined),-0.023,1,13,0.9,1
CC(=O)N1CCc2cc(S(=O)(=O)NC(CC(C)C)C(=O)Nc3ccc4c(c3)OCCO4)ccc21 (centres undefined),-0.041,0.5,59*,0.4,49
O=C(O)c1cnn2c1NC(c1ccc(F)cc1)CC2C(F)(F)F (centres undefined),0.61,0.9,-6,1.1,7
SMILES,Cav32 inh,CYP2C19 act,CYP2C9 inh,CYP2C9 act,CYP2C19 inh
CCOC(=O)c1c(C)[nH]c(C(=O)COC(=O)CN2C(=O)C3CCCCC3C2=O)c1C (centres undefined),-0.021,0.6,26,0.7,37
CCOC(=O)c1ccccc1OCc1cc(/C=N/n2cncn2)ccc1OC,0.069,nt,nt,nt,nt
COc1ccc(C(=O)N/N=C/c2cccc3cccnc23)cc1,nt,0.5,6,0.9,48
COc1ccc(-c2cc(C(=O)Nc3nc4c(C)cccc4s3)c3ccccc3n2)cc1OC,-0.57,1,35,0.6,-4
Cc1cc(C)c2c(=O)[nH]c(SCC(=O)NCc3ccccc3)nc2n1,0.13,0.7,30,0.7,34
CS(=O)(=O)N(CC(=O)Nc1ccc2c(c1)OCCO2)c1ccc2c(c1)OCO2,-0.63,0.1,58*,0.4,88*
CCCSc1nc(N2CCOCC2)c2c(c1C#N)CCCC2,-6.6*,0.4,93*,0.1,59*
O=C(NCc1nc2ccccc2[nH]1)C1=C[C@H](c2ccc3c(c2)OCO3)C[C@H](OCCCCO)O1,-0.29,nt,nt,nt,nt
O=C(c1ccco1)N1CCN(S(=O)(=O)Cc2ccc(Cl)cc2)CC1,-0.81,0.2,31,0.7,78*
COC(=O)COc1cccc(NC(=O)COc2ccccc2)c1,0.025,1,6,0.9,3
CCCCN1CC(C(=O)NC2CCCCC2)CC1=O (centres undefined),1.2,1.1,-20,1.2,-13
CCCC1(c2ccccc2)NC(=O)N(CCN2C(=O)c3ccccc3C2=O)C1=O (centres undefined),1.7,0.1,38,0.6,89*
CCOC(=O)N1CCN(C(=O)CSCc2nc(-c3ccccc3F)oc2C)CC1,-0.34,0.6,32,0.7,38
O=C(CCSc1nnc2scc(-c3ccccc3)n12)NCc1ccc2c(c1)OCO2,1.2,0.6,46,0.5,38
Cc1ccc(S(=O)(=O)NC(=O)c2cc(C)n(-c3cc(S(=O)(=O)N4CCOCC4)ccc3N3CCCC3)c2C)cc1,0.13,1.1,28,0.7,-7
COc1ccc(/C(C)=N/NC(=O)c2nc(C)cc(C)n2)cc1,0.84,1.2,-135,2.3*,-24
O=C(CN1CCN(c2ccccc2)CC1)N1N=CCC1c1ccccc1 (centres undefined),-0.12,0.7,7,0.9,32
O=C(CSc1n[nH]c(-c2ccccc2)n1)c1ccccc1,-0.12,0.5,25,0.8,47
Cc1cccc(NC(=O)C2(c3ccccc3)CC2(Cl)Cl)c1 (centres undefined),-8*,0.4,52*,0.5,61*
O=C(CC12CC3CC(C1)CC(CC(=O)N1CCCC1)(C3)C2)N1CCCC1,0.065,1.1,-15,1.1,-8
Cc1cc(C)c2cc(CN(Cc3cccnc3)C(=O)c3ccc(F)cc3)c(Cl)nc2c1,-1.1,0.5,46,0.5,52*
COc1ccc(C2CC(=O)C(C=NCCN3CCN(C(C)=O)CC3)=C(O)C2)cc1OC (centres undefined),nt,1,-6,1.1,-4
COc1ccnc(Oc2ccccc2)c1C(=O)N/C=N/OCc1ccc(F)cc1Cl,-2.9,0.3,56*,0.4,66*
Cc1[nH]c2ccccc2c1SCC(=O)N1CCCc2ccccc21,-4.8*,0.2,9,0.9,76*
COc1cccc2c1C(=O)c1c(O)c3c(c(O)c1C2=O)C[C@@](O)(C(=O)CO)C[C@@H]3O[C@H]1C[C@H](N)[C@@H](O)[C@H](C)O1,-5.6*,nt,nt,nt,nt
SMILES,Cav32 inh,CYP2C19 act,CYP2C9 inh,CYP2C9 act,CYP2C19 inh
Cc1ccc(/C=N/NC(=O)CC2N=C(Cc3ccccc3)NNC2=O)cc1 (centres undefined),-1,nt,nt,nt,nt
Cc1ccc(S(=O)(=O)NCC(c2cccnc2)N(C)C)cc1 (centres undefined),-0.21,0.4,7,0.9,61*
O=C(Oc1ccc2ccccc2c1)c1ccco1,0.56,1,11,0.9,2
O=C(NCC1COc2ccccc2O1)C1CCCN(S(=O)(=O)c2cnc[nH]2)C1 (centres undefined),-0.5,0.1,50*,0.5,90*
CC1=C(C(=O)Nc2ccccc2)C(c2ccc(C)o2)n2c(s/c(=C/c3ccccc3)c2=O)=N1 (centres undefined),-3.2,0.3,87*,0.1,72*
CCOC(=O)c1cc(NC(=O)CSc2nnc(CN3CCOCC3)n2C)ccc1Cl,1.7,nt,nt,nt,nt
Sc1oc(-c2ccccc2)cc1C=Nc1ccccc1,-2.1,1,29,0.7,2
CCCc1nc2ccccc2c(=O)n1/N=C/c1ccccc1O,-0.56,0.4,86*,0.1,62*
